Parameters in all cases: scale not given: direction of the effect not stated beside the values
Experiment [1] concerns the target Protein translocase subunit SecA (Escherichia coli (strain K12)) (UniProt P10408). In words: Assay to Identify E. coli SecA ATPase Inhibitors. It is filed as functional. The conditions noted are these: 30 µM.
Experiment [2] addresses T1, Ubiquitin-activating enzyme e1, putative (Leishmania donovani (strain BPK282A1)) (UniProt E9BSI1).
T1 sequence (whole entry): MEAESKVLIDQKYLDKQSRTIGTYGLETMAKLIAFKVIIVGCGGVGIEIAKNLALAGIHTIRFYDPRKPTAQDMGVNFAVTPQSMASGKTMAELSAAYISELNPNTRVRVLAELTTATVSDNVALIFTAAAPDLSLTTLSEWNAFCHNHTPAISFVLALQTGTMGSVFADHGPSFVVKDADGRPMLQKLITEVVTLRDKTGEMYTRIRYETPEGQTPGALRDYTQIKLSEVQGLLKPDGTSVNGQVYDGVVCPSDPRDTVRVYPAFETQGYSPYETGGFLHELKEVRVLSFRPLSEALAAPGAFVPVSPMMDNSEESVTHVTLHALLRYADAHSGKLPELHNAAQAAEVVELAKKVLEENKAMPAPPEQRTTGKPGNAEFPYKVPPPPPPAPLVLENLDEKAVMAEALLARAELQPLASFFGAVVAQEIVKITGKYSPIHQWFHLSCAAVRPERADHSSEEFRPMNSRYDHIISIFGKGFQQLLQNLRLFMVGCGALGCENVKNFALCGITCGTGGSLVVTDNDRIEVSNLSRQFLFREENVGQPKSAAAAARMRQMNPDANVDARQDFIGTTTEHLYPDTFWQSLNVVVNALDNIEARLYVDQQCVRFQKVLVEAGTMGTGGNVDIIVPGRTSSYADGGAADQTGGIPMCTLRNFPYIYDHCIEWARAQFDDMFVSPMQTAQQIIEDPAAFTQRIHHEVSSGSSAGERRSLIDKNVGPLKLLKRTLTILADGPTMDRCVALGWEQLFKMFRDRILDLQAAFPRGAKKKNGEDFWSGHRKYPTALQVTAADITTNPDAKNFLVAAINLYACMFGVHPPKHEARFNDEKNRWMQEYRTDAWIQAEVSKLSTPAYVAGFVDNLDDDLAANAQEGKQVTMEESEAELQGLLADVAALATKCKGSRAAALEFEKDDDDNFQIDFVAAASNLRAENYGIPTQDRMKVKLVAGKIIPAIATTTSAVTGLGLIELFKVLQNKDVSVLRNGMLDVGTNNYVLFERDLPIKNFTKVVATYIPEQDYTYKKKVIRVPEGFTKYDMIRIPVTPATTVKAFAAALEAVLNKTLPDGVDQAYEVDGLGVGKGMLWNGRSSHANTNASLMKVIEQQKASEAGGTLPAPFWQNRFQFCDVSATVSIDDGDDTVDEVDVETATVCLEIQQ
Briefly: Leishmania donovani Ubiquitin Activating Enzyme (LdE1). Format: functional. The following applies: 30 µM.

The target in experiment [3] is AMP-activated protein kinase, AMPK (Homo sapiens) (UniProt P54646+O43741+P54619+Q9UGJ0+Q9Y478+Q13131+Q9UGI9). Briefly: AMP-dependent Kinase enzyme assay. An in vitro enzyme assay that detects ADP turnover that is directly proportional to AMPK activity. This uses naive AMPK that is activated during the assay with MK-8722. It is filed as functional. The following applies: 30 µM.

Experiment [4] has as its target Sialic acid-binding Ig-like lectin 9 (Homo sapiens) (UniProt Q9Y336). In words: Hs-Siglec9 ALPHAscreen SOP 20170721. The conditions noted are these: 10 µM.
A further experiment deals with Trypanosoma cruzi. Briefly: Trypanosoma cruzi phosphomannomutase and mannose-1-phosphate guanylyltransferase assay. Format: functional. The following applies: 10 µM.
For experiment [5], the target named is T2, Arginase-2, mitochondrial (Homo sapiens) (UniProt P78540).
T2 sequence (whole entry): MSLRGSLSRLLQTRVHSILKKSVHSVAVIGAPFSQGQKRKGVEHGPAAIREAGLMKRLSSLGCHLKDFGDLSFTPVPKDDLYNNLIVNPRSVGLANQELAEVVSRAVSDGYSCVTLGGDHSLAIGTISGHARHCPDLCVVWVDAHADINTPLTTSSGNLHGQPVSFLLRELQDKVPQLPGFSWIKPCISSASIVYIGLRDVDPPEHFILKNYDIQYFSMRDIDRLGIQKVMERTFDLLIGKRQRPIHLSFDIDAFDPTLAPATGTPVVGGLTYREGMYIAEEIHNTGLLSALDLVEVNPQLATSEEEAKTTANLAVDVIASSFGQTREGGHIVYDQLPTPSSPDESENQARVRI
Briefly: in vitro enzyme assay to detect the production of urea directly proportional to the activity of Arginase II. Also: in the data most compounds retested in dose-response had high values. Format: functional. The conditions noted are these: 33.3 µM.

Experiment [6] concerns the target T3, Proteasome subunit beta (Trypanosoma cruzi) (UniProt O96673).
T3 sequence (whole entry): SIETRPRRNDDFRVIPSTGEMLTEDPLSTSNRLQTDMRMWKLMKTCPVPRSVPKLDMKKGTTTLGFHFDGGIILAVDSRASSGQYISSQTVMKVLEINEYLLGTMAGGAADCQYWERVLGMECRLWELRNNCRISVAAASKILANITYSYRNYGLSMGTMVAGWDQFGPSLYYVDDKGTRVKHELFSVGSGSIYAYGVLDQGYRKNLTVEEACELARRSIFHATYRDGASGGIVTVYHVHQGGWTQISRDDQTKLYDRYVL
In words: Trypanosoma cruzi proteasome chymotrypsin-like activity (TcProtChymo) assay. Also: in the data most compounds retested in dose-response had high values. It is filed as functional. The conditions noted are these: 9.37 µM.

The species named for another experiment is Homo sapiens. Briefly: To identify inhibition of the IFN signalling (Jak-Stat) pathway via expression of an eGFP reporter gene under the control of an IFN-stimulated response element (ISRE) containing MxA promoter. It is filed as functional. The conditions noted are these: 30 µM. (In general: A reporter such as luciferase makes a cellular process visible.)

Experiment [7] has as its target T4, Tyrosyl-tRNA synthetase, putative (Trypanosoma cruzi (strain CL Brener)) (UniProt Q4DSP6).
T4 sequence (whole entry): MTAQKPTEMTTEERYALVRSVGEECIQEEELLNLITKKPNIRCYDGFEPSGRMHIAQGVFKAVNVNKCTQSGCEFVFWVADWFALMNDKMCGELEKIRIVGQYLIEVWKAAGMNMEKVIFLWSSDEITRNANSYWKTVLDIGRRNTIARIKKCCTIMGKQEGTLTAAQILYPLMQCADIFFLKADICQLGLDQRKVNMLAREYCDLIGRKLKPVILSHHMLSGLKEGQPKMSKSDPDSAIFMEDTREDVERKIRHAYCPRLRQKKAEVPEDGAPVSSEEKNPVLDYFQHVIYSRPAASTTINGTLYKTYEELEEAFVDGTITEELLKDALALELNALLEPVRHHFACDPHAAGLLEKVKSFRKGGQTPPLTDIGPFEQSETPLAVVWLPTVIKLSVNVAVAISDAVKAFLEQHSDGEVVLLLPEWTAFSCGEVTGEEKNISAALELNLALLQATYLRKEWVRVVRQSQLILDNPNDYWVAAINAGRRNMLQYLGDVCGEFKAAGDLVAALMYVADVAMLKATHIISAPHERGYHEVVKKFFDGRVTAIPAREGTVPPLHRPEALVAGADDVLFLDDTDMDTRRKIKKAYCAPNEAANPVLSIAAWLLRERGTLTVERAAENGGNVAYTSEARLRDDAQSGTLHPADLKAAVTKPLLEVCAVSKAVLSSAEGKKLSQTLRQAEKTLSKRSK
Briefly: Trypanosoma cruzi tyrosyl tRNA synthetase (TcYRS) _High Tyrosine SOP. Also: in the data most compounds retested in dose-response had high values. The conditions noted are these: 30 µM. It is filed as functional.

The target of experiment [8] is T4, Tyrosyl-tRNA synthetase, putative (Trypanosoma cruzi (strain CL Brener)). In words: Trypanosoma cruzi tyrosyl tRNA synthetase (TcYRS) SOP. It is filed as functional. The conditions noted are these: 30 µM.
Experiment [9] deals with Chromo domain-containing protein 1 (Saccharomyces cerevisiae (strain ATCC 204508 / S288c) (Baker's yeast)) (UniProt P32657). Briefly: ScCHD-1 Enzyme Inhibition Assay. Also: in the data most compounds retested in dose-response had high values. The conditions noted are these: 30 µM. It is filed as functional.
Sequence of Chromo domain-containing protein 1 (Saccharomyces cerevisiae (strain ATCC 204508 / S288c) (Baker's yeast)) (P32657 whole entry, the tested form may be a part): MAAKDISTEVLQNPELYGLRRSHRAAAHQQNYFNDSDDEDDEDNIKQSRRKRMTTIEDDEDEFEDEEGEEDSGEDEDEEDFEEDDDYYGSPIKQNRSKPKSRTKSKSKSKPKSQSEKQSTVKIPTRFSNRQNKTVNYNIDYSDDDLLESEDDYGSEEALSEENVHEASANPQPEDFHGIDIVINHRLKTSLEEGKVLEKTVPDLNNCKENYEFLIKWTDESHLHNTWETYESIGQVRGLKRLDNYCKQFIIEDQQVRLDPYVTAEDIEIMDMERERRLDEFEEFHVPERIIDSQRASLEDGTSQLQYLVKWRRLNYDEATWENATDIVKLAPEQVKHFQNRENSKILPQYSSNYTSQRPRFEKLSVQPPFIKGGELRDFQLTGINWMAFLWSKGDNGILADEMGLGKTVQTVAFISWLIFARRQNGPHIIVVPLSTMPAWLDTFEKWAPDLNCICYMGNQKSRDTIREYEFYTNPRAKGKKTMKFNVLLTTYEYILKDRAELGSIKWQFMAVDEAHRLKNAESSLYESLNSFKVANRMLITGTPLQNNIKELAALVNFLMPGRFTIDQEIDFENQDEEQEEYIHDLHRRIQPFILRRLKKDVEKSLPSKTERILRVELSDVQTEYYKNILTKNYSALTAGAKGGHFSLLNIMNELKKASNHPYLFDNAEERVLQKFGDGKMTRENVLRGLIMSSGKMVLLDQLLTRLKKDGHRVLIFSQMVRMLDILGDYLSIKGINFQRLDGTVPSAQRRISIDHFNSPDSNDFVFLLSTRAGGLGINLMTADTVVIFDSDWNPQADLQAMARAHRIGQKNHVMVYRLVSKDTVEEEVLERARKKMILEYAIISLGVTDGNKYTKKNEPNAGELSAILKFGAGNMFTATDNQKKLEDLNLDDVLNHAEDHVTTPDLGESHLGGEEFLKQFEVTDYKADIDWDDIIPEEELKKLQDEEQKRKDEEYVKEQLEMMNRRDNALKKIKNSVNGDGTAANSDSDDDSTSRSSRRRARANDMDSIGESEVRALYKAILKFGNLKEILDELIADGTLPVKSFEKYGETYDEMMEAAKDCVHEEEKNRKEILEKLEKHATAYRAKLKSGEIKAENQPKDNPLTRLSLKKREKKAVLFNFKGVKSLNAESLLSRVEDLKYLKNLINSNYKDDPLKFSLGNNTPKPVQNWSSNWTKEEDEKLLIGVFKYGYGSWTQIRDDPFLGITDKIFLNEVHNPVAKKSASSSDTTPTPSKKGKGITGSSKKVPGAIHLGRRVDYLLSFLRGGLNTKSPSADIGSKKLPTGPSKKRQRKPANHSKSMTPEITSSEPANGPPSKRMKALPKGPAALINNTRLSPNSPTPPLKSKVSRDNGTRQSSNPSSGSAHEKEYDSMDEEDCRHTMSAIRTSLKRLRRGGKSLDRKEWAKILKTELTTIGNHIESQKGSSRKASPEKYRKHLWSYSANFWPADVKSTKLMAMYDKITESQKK

SMILES strings stand for the structures. For some of these results: Measured potencies and affinities stand elsewhere.

Sequence of Sialic acid-binding Ig-like lectin 9 (Homo sapiens) (Q9Y336 whole entry): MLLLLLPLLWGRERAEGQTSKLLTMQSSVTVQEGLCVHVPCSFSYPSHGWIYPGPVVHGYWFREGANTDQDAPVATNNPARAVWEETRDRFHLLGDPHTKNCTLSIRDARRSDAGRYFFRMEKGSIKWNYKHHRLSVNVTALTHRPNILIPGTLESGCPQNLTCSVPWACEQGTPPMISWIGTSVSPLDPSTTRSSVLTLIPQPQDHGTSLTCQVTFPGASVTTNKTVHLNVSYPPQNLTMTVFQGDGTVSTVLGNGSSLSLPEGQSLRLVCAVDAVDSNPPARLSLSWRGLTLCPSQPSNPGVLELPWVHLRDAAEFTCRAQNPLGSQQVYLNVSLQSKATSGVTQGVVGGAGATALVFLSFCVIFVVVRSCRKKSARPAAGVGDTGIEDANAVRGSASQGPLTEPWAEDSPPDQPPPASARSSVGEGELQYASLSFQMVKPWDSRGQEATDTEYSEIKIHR
Sequence of Protein translocase subunit SecA (Escherichia coli (strain K12)) (P10408 whole entry): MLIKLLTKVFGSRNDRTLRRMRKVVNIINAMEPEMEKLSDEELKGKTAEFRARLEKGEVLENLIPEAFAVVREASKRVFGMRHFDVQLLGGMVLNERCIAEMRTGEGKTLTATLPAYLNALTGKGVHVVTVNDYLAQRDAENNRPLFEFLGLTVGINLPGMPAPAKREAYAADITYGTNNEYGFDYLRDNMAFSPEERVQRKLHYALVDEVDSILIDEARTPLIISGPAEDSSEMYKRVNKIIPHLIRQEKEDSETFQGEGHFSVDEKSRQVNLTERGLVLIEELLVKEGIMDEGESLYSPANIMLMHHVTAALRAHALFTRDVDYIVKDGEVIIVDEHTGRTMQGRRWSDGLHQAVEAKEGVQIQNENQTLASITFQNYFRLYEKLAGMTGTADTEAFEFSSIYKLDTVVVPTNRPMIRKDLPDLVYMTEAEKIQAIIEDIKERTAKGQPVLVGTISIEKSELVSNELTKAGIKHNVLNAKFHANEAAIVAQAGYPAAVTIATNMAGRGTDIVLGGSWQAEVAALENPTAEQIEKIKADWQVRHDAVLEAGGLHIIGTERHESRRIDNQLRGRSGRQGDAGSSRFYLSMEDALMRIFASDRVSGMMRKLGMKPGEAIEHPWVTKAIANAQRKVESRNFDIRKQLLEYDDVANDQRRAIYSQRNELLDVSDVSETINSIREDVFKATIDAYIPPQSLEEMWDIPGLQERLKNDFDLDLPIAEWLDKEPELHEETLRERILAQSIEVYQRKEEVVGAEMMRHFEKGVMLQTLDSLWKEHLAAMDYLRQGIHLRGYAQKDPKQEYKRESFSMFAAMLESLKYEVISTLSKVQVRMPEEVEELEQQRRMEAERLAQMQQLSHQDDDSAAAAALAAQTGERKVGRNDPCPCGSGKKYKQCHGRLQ

Turning to `CCc1nccn1C1CCCN(C(=O)CCCNc2ncccn2)C1` (stereo unspecified), the Percent Effect is -4.28% in experiment [1]; 3.8% in experiment [2]; 4.55% in experiment [3]; 1.92% in experiment [4]; -2.77% with Trypanosoma cruzi; 2.8% in [5]. In addition, the Percent Effect in experiment [6] is 6%; in the experiment listed under Homo sapiens it was 9.01%; in experiment [7] it was 4.17%; in experiment [8], 10.1%; in [9], -14.2%.
With `NS(=O)(=O)c1ccc(NC(=O)CSc2ccc3c(c2)CCC3)cc1`, the Percent Effect in experiment [1] was -2.43%; in experiment [2] it was -2.7%; in [3], 2.08%; in [4], -4.31%; in the experiment on Trypanosoma cruzi, -4.69%; in experiment [5], -21.2%. The Percent Effect in [6] is 13.1%; in the experiment listed under Homo sapiens it was 6.93%; in [7] it was 1.98%; in experiment [8] it was -13.4%; in experiment [9], 17.3%.
With `COCC(=O)NCc1cccc(Br)c1`, the Percent Effect is -0.913% in experiment [1]; 18.4% in experiment [2]; -5.98% in experiment [3]; -7.74% in experiment [4]; 4.89% with Trypanosoma cruzi; 1.92% in experiment [5]. For the same compound, the Percent Effect is 11.4% in [6]; 13.3% in the experiment listed under Homo sapiens; 4.41% in experiment [7]; 19.5% in [8]; -12.7% in experiment [9].
As to `O=C1NC2(CCN(C(=O)Cc3ccsc3)CC2)CC1c1ccncc1` (stereo unspecified), the Percent Effect in experiment [1] was 2.65%; in experiment [2] it was 10.4%; in experiment [3], 2.31%; in experiment [4], -7.01%; with Trypanosoma cruzi, -7.99%; in experiment [5], 16.1%. The Percent Effect was 11.1% in experiment [6]; 5.79% in the experiment listed under Homo sapiens; 6.35% in experiment [7]; 14.1% in experiment [8]; -9.26% in [9].
Consider `Cc1cc(C[S+]([O-])CC(=O)NCc2cccs2)no1` (stereo unspecified), for which the Percent Effect was -6.18% in experiment [1]; 10.4% in [2]; 3.08% in experiment [3]; 10.1% in experiment [4]; 1.87% with Trypanosoma cruzi; -6.05% in [5]. The Percent Effect in [6] is 1.01%; in the experiment filed under Homo sapiens, 5.94%; in [7], 8.74%; in experiment [8], 19.5%; in experiment [9], -5.87%.
As for `CN(C)C(=O)CN1C[C@@H]2CC[C@H](C1)N(C(=O)CCn1cncn1)C2`, the Percent Effect in [1] was -2.58%; in experiment [2], 5.41%; in experiment [3], -3.51%; in [4], 3.26%; in the experiment on Trypanosoma cruzi, -1.16%; in experiment [5] it was -0.952%. The Percent Effect in [6] was 2.76%; in the experiment listed under Homo sapiens, -15.8%; in experiment [7], 6.88%; in experiment [8] it was 9.76%; in experiment [9], -3.62%.
In the case of `O=C(COc1cccc(Br)c1)N1CCN(c2nccs2)CC1`, the Percent Effect was -4.01% in experiment [1]; 18.7% in [2]; 3.31% in experiment [3]; 10.4% in [4]; 4.58% in the experiment on Trypanosoma cruzi; 47.4% in experiment [5]. Further, the Percent Effect in experiment [6] was 19.4%; in the experiment listed under Homo sapiens it was 26.2%; in experiment [7] it was 3.83%; in [8] it was 16.1%; in [9], 84.6%.
On to `Cc1ccc(N2CC[C@H](OCC3CC3)[C@@H]2Cc2cnn(C)c2)nn1`, for which the Percent Effect in experiment [1] is -4.88%; in experiment [2], 5.41%; in experiment [3] it was -7.52%; in experiment [4], -0.711%; in the experiment on Trypanosoma cruzi, -0.195%; in experiment [5], 0.833%. The Percent Effect in experiment [6] amounted to 15.1%; in the experiment listed under Homo sapiens it was 8.56%; in [7], 7.92%; in [8], 8.54%; in [9] it was 0.632%.
For the compound `CCn1c(CN(C)C)nnc1C1CCN(Cc2ccccc2)CC1`, the Percent Effect in experiment [1] was -0.0485%; in [2], 10.4%; in experiment [3] it was 2.85%; in experiment [4] it was 13.5%; with Trypanosoma cruzi it was 5.61%; in [5], -6.9%. Further, the Percent Effect in [6] was 11.7%; in the experiment listed under Homo sapiens it was 12.4%; in [7] it was 7.53%; in experiment [8], 21%; in [9], -8.57%.
As to `CCC(=O)Nc1nnc(CCCOc2ccccc2)s1`, the Percent Effect in experiment [1] is -6.68%; in experiment [2], -1.33%; in experiment [3], 6.74%; in experiment [4] it was 2.25%; in the experiment on Trypanosoma cruzi, 1.77%; in experiment [5] it was -9.68%. The Percent Effect is 10.3% in experiment [6]; -7.47% in the experiment filed under Homo sapiens; 7.41% in [7]; 5.13% in [8]; -0.786% in [9].
Regarding `CNc1nc(CNC(=O)Nc2ccccc2-c2noc(C)n2)cs1`, the Percent Effect in [1] is -1.81%; in experiment [2], -2.63%; in experiment [3] it was -2.79%; in experiment [4] it was -0.349%; in the experiment on Trypanosoma cruzi it was -3.19%; in experiment [5], -1.92%. For the same compound, the Percent Effect is 3.01% in experiment [6]; 17.1% in the experiment filed under Homo sapiens; 1.47% in experiment [7]; -4.88% in [8]; -4.83% in [9].

Values taken from ChEMBL document CHEMBL3988442, “University of Dundee, Small-Polar-MMV Screening Library” (2021).
